Active and inactive are the calls of the source. How the calls were made is not given here.

The assay is described as follows: quenching of GFP signal – biochemical, fluorescence, dose response, round 2, artefact control for Rin1-Abl interaction inhibitor project, late-stage follow-up (AID 686965). Particulars: GFP fluorescence quenching/inhibition counterscreen.
Turning to `Cn1ccc(OCc2ccccc2)cc1=O`, the IC50 is > 67.5 µM (inactive).
On to `COc1cc(OCc2ccccc2)ccn1`, for which the IC50 is > 67.5 µM (inactive).
For the molecule `COc1cc(OCc2ccc(F)cc2)ccn1`, the IC50 is > 67.5 µM (inactive).
`COc1ccc(COc2ccnc(OC)c2)cc1`: the IC50 was > 67.5 µM (inactive).
As for `O=c1cc(OCc2ccccc2)cc[nH]1`, the IC50 is > 67.5 µM (inactive).
Regarding `Cn1ccc(OCc2ccc(F)cc2)cc1=O`, the IC50 is > 67.5 µM (inactive).
As to `Nc1cc(OCc2ccccc2)ccn1`, the IC50 is > 67.5 µM (inactive).
Consider `COc1ccc(COc2cc[nH]c(=O)c2)cc1`, for which the IC50 was > 67.5 µM (inactive).
Take `COc1ccc(COc2ccn(C)c(=O)c2)cc1`: the IC50 was > 67.5 µM (inactive).
Consider `O=c1cc(OCc2ccc(F)cc2)cc[nH]1`, for which the IC50 is > 67.5 µM (inactive).

The record behind these values is PubChem BioAssay AID686965 (The Scripps Research Institute Molecular Screening Center, 2013).
